The whole screen tested about 210,000 compounds, of which about 730 (0.35%) were called active. Inconclusive results (about 1%) are left out. The list comes from a sample in which actives are over-represented; it also holds similar structures and randomly drawn compounds. Unmarked numbers belong to inactive results. The call rests on the fitted dose curve; in most records, active means well fitted inhibition curve with a large enough effect; inconclusive means small, poorly fitted or top-dose-only effect; inactive means no such curve, though single readings can be large or run the other way.
assay: qHTS Assay for Identifying the Cell-Membrane Permeable IMPase Inhibitors: Potentiation with Lithium; conditions: CHO-M1 cells, IP1 TR-FRET (IP-One), carbachol + lithium; series mostly up to 59.4 µM; activity, negative = IMPase inhibition: at the top concentration;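 further: IP1 builds up when IMPase is blocked and the TR-FRET signal falls; nearly all actives have a fitted effect of over 50% in size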;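 on activity, negative = IMPase inhibition: plate controls were basal vehicle for no effect and high inhibitor control for full effect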
Text: NIH Chemical Genomics Center [NCGC]
NIH Molecular Libraries Probe Production centers Network [MLPCN]
Assay Submitter (PI): Wei Zheng
Lithium has been widely used for the treatment of bipolar disorder. But lithium has a narrow therapeutic index and it can cause side effects such as thirst, weight gain, tremor, polyuria and memory problems. Although the mechanism for lithium action in treatment of bipolar disorder is still not fully understood, inhibition of inositol monophosphatase (IMPase) and the subsequent depletion of the inositol pool in living cells have been implicated as the primary therapeutic benefit of lithium therapy. Therefore, a selective IMPase inhibitor with reduced side effects might be a good drug candidate to replace lithium for the treatment of bipolar disorder. Several IMPase inhibitors have been discovered previously. However, they are not suitable for therapeutic use because of their poor cell membrane penetrability or oral bioavailability; the development of new cell-permeable IMPase inhibitors is needed.
IMPase catalyzes the hydrolysis of inositol-1-phosphate (IP1) to release free inositol. Binding of an agonist to a Gq coupled GPCR results in the activation of PLC, which hydrolyzes the PIP2 to form inositol-1,4,5-trisphosphate (IP3) and diacyl glycerol (DAG). While DAG activates protein kinase C (PKC), IP3 triggers the elevation of intracellular free Ca2+. The IP3 is very rapidly inactivated by hydrolysis to IP2, IP1 and then inositol by a series of enzymes including IMPase. Free inositols are used for synthesis of PI and thus start another inositol cycle.
To identify new cell-permeable IMPase inhibitors, we developed a cell-based IMPase assay in which the cytosolic IP1 is measured by a time-resolved fluorescence resonance energy transfer (TR-FRET) assay. In this assay, an IP1 specific antibody is used to detect the labeled IP1 tracer. When the cell lysate contains the elevated IP1 due to the inhibition of IMPase, the TR-FRET between the labeled antibody and IP1 tracer is disrupted resulting in a reduction in the total signal. Since the TR-FRET is used, this cell-based assay is a homogenous assay without cell wash and medium change that is suitable for assay miniaturization and HTS. In this particular assay, a small amount of lithium is added to potentiate the response of weak activators.
NCGC Assay Protocol Summary:
A Chinese hamster ovary (CHO) cell line stably expressing the M1 receptor (CHO-M1) was obtained from ATCC and maintained in F-12 Kaighn's media (Invitrogen, Carlsbad, CA) supplemented with 10 % FBS, 100 units/ml penicillin, 100 ug/ml streptomycin and 250 ug/ml geneticin at 37C, 5% CO2 in a humidified atmosphere. Before the assay, aliquots of cells were frozen and stored at -135C. The assay was performed in 1536-well format. Data are reported for both the ratio of the two emission wavelengths, and also for the component 'donor' channel, Em2=620. […] AC50 values were determined from concentration-response data modeled with the standard Hill equation.
(1) Frozen CHO-M1 cells were thaw, washed once with fresh media and resuspended in F12K media containing 10% FBS, 100 units/ml penicillin and 100 ug/ml streptomycin. Cells were plated at 4ul/well (2000 cells) in white, tissue culture treated 1536-well plates, and then cultured at 37C, 5 % CO2 for 16 to 30 hours.
(2) Add 23 nl/well of compound in DMSO solution. The final titration for each compound was between 0.6 nM and 46 uM.
(4) Incubation at 37C, 5 % CO2 for 30 min.
(5) Add 1 ul/well of d2-conjugated IP1 (d2-IP1) and 1 ul/well of Eu+ cryptate conjugated anti-IP1 antibody (Eu+-Ab) prepared in the cell lysis buffer, both from the IP-One kit (Cisbio, MA).
(6) Incubate at room temperature for 10 minutes.
(7) Detect the assay plate (Ex = 320, Em1 =665 and Em2 620) in a ViewLux plate reader.
Potency means the concentration at half of the fitted maximal effect.

SMILES	activity, negative = IMPase inhibition	Potency
CC1=C2[C@@H](O)[C@H]([C@@H](C)C(=O)NCCC(C)C)CC[C@@]2(C)C=CC1=O	2.85%	–
O=C(Nc1c(-c2ccccc2)nc2c(Br)cc(Br)cn12)c1ccco1	–	10 µM (active)
CC1(OC(=O)c2ccc(Cl)nc2)C(=O)Cc2cc(-c3ccsc3)ncc2C1=O (configuration not stated)	9.99%	–
COc1ccc(-c2nc3c(c4c2C[C@H](c2ccccc2)OC4)CN(C(=O)c2cccnc2)CC3)c(C)c1	2.33%	–
CCCCCCCC1=Cc2ccc(F)cc2C(C(C(=O)OC)C(=O)OC)N1C(=O)OC (configuration not stated)	–	inactive
N#Cc1ccccc1NC(=O)c1cccc(COc2ccc(Cl)cc2Cl)c1	–	8.91 µM (active)
Cc1cc(C)c(C#N)c(SCC(=O)Nc2ccccc2)n1	-12.8%	–
CC1=C(C/C=C(\C)CCCC(C)CCCC(C)CCCC(C)C)C(=O)c2ccccc2C1=O (configuration not stated)	-3.08%	–
CCN1C(=O)N[C@@H](CCc2ccccc2)C(C(=O)OC)=C1C	4.15%	–
COc1cccc([C@@H]2Oc3ccc(Br)cc3C(=O)[C@H]2OC(=O)NCCc2ccc(OC)c(OC)c2)c1	10.1%	–
O=C(CSc1nc(C2CC2)nc2ccccc12)Nc1ccc2c(c1)OCCO2	18.1% [at 38.3 µM]	–
COC(=O)C1=C(C(=O)OC)[C@@H]2Nc3ccccc3[C@@]23C[C@@H](C(=O)OC)N(S(=O)(=O)c2ccc([N+](=O)[O-])cc2)C3=N1	23.4%	–
COCCN1C(=O)N[C@@H](CCc2ccccc2)[C@H](C(C)=O)[C@H]1C	-3.57%	–
COc1ccc(-c2nc3cnc(OC)nc3n(Cc3ccc(F)cc3)c2=O)cc1	–	5.62 µM (active)
Cc1ccccc1-c1ccc(C(=O)O)s1	-28.1%	–
COCOc1cc(OC)ccc1C(=O)/C=C/c1ccc([N+](=O)[O-])cc1	-13.9%	–
CCOC(=O)C1=C(C)c2ccccc2OC1(C)C(=O)OCC (configuration not stated)	-2.23%	–
N#C/C(=C(/O)COC(=O)COc1ccc(Cl)cc1)c1nc2ccccc2[nH]1	5.54%	–
O=C(Oc1ccccc1)Oc1ccc2c(c1)oc(=O)c1ccccc12	–	10 µM (active)
C#CCCOC(=O)N1C2=NC(C(=O)OC)=C(C(=O)OC)[C@@H]3N(C)c4ccc(OC)cc4[C@]23C[C@H]1C(=O)OC	-1.69%	–
O=C1c2cccc3cccc(c23)C(=O)N1CCCCCc1n[nH]c(=S)o1	-2.87%	–
Cc1cc(NC(=O)COc2ccc(Cl)cc2Cl)n(CCC#N)n1	-18.1% [at 38.3 µM]	–
COC(=O)C/C=C/[C@@H](C)[C@H](NC(=O)OCC(Cl)(Cl)Cl)c1ccccc1	3.99%	–
CC(=O)[C@H](C(c1ccccc1)N1CCOCC1)N1CCOCC1 (some centres not stated)	-10.4%	–

SMILES	activity, negative = IMPase inhibition	Potency
COc1cc(OC)c2c(c1)OC(=O)CC2c1cc(OC)c(OC)c(OC)c1 (configuration not stated)	23.6%	–
O=C(NCc1ccccn1)c1cc(Br)ccc1Cl	5.27%	–
O=C1OCCN1C(=O)[C@H]1[C@H](c2ccc(Cl)cc2)C(c2cccc(Cl)c2)=NN1c1ccc(Br)cc1	-6.47%	–
COc1ccc(CC(=O)Nc2ccc(-c3nnc(-c4ccccc4)o3)cc2)cc1	–	10 µM (active)
NC(=O)COc1ccc2c3c(c(=O)oc2c1)CCCCC3	17.5% [at 38.3 µM]	–
Cn1c(-c2ccco2)nc2cc3ccccc3cc21	-7.17% [at 38.3 µM]	–
N#C/C(=C(/O)COc1cccc2ccccc12)c1nc2ccccc2[nH]1	1.85%	–
O=C(CN1C(=O)c2cccc3cccc(c23)C1=O)N1CCCCC1	-1.07%	–
CCCCC/C=C\C/C=C\C/C=C\CCCCCCC(N)=O	7.82%	–
CC(C)(C)OC(=O)NCCCCC1=CC2=CC(=O)C(C)(OC(=O)c3cccs3)C(=O)C2=CO1 (configuration not stated)	18.1%	–
COC(=O)C1=C(C(=O)OC)[C@@H]2N(C)c3ccccc3[C@@]23C[C@@H](C(=O)OC)N(C(C)=O)C3=N1	-5.12%	–
O=C(c1ccco1)N1CCC2(CC1)CCN(c1ncccn1)CC2	2.75%	–
CC(=O)c1sc2nc(SCC(=O)N3CCCCC3)[nH]c(=O)c2c1C	–	11.2 µM (active)
Cc1cc(C)n(-c2nc(SCC(=O)N3CCCC3)c3c4c(sc3n2)CCCC4)n1	16.9%	–
COc1cccc(Cn2c(=O)c(-c3cc(F)cc(F)c3)nc3cnc(OC)nc32)c1	0.937%	–
C[C@H]1Cc2c(-c3ccccc3)nc3c(c2CO1)CN(C(=O)C1CC1)CC3	11.8%	–
N#Cc1c(-c2ccc(Cl)cc2)c2c([nH]c1=S)CCCC2	2.7%	–
O=C(COC(=O)Cn1cnc2ccccc21)Nc1cccc2c1C(=O)c1ccccc1C2=O	16.9%	–
COc1ccc(-c2nc(-c3ccccc3)oc2Nc2ccc3ccccc3c2)cc1	19.9%	–
CC(C)[C@@H]1NC(=O)[C@H](Cc2ccccc2)NC(=O)[C@@H](CC(=O)O)NC(=O)CNC(=O)[C@H](CCCNC(=N)N)NC1=O	7.05%	–
CCCCC/C=C\C/C=C\CCCCCCCCCC(=O)O	–	inactive
COC(=O)C1=C(C(=O)OC)[C@@H]2N(C)c3ccccc3[C@@]23C[C@@H](C(=O)OC)N(S(=O)(=O)c2cccs2)C3=N1	8.96%	–
CCCCC/C=C\C/C=C\C/C=C\CCCCC(=O)NCC(=O)O	4.54%	–
